Common to all, as to format: functional
In assay [1] the target is Solute carrier family 2, facilitated glucose transporter member 1 (Homo sapiens) (UniProt P11166). Kind of assay: ST_JUDE_LEISH: Cytotoxicity at 2uM final concentration against transgenic Leishmania Mexicana promastigotes LmGLUT1 that are glucose transport deficient and complemented with the human glucose transporter GLUT1. Activity is measured by DNA content using SYBR green in vitro.

For assay [2], the target named is Hexose transporter 1 (Plasmodium falciparum) (UniProt O97467). Kind of assay: ST_JUDE_LEISH: Cytotoxicity at 2uM final concentration against transgenic Leishmania Mexicana promastigotes LmPfHT that are glucose transport deficient and complemented with the Plasmodium falciparum hexose transporter. Activity is measured by DNA content using SYBR green in vitro.
Assay [3] deals with Glucose transporter (Leishmania mexicana) (UniProt O61059). The experiment in a line: ST_JUDE_LEISH: Cytotoxicity at 2uM final concentration against transgenic Leishmania Mexicana promastigotes LmGT2 that are glucose transport deficient and complemented with the L. Mexicana glucose transporter 2. Activity is measured by DNA content using SYBR green in vitro.

Solute carrier family 2, facilitated glucose transporter member 1 (Homo sapiens), sequence (P11166 whole entry): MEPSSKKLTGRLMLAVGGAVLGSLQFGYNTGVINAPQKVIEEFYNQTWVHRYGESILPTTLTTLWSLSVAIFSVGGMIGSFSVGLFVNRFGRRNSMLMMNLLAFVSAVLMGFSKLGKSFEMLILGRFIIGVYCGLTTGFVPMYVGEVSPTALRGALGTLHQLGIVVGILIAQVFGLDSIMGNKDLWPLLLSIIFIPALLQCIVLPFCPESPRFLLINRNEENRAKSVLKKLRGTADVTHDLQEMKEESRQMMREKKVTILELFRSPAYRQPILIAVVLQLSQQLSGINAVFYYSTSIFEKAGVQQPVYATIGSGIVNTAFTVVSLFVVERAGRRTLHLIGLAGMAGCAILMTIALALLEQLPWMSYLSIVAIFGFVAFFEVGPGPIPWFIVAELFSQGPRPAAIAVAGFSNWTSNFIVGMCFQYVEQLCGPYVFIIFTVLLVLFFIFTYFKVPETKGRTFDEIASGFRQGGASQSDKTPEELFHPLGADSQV

Take `COc1ccc(C(=O)Nc2cc(Br)c3c(c2)CNCC3)cc1C(F)(F)F`: the results for the inhibition in assay [1], in assay [2] and in assay [3] were 4.52%, 1.74% and 1.37%, respectively.
On the same counts, the results for `Cc1cccc(C(=O)Nc2ccnc(N3CCCN(Cc4cccc(O)c4)CC3)c2)c1` are -0.1%, 1.14% and -0.7%.
With `COc1ccc2[nH]c(C)cc(=NN=Cc3cccc(F)c3)c2c1`, the inhibition in assay [1] turned out to be 5.17%; in assay [2] it was 5.7%; in assay [3] it was 2.61%.
Turning to `COc1ccc(-c2nc(NC(=O)Cc3ccc4c(c3)OCCO4)sc2C)cc1`, the values for the inhibition in assay [1], in assay [2] and in assay [3] were 3.71%, 4.52% and 5.29%, respectively.
For `c1ccc2[nH]c(-c3ccc(-c4ccc(CN5CCN(CCN6CCOCC6)CC5)cc4)s3)nc2c1`, in that order: 10.4%, 9.34% and 7.67%.
In the case of `Cc1cc(F)ccc1[C@H]1C[C@H](N2CCOCC2)CCN1C(=O)N(C)[C@@H](C)c1cc(C(F)(F)F)cc(C(F)(F)F)c1`, the values for the inhibition in assay [1], in assay [2] and in assay [3] were 0.71%, 0.17% and -0.74%, respectively.
As for `CC(C)OC(=O)c1ccc(NC(=O)N[C@@H](Cc2ccc(O)cc2)C(=O)NC2CC3CCC(C2)N3Cc2ccccc2)cc1` (some centres undefined), the figures for the inhibition in assay [1], in assay [2] and in assay [3] were 5.85%, 4.77% and -0.07%, respectively.
On the same counts, the results for `CO/C(=C\C=C\c1cc2cc(Cl)c(Cl)cc2[nH]1)C(=O)NC1CCN(CCOc2ccccc2)CC1` are 8.51%, 7.84% and 0.9%.
For `CCN(CCNC(=O)Nc1cc(C(F)(F)F)cc(C(F)(F)F)c1)c1cccc(C)c1`, the inhibition in assay [1] is 5.44%; in assay [2], 4.69%; in assay [3] it was 5.45%.
For `COc1ccc(C2C(C(=O)Nc3cc(Cl)c(OC)cc3OC)c3ccccc3C(=O)N2C)cc1` (centres undefined), in that order: 0.28%, 1.49% and -1.07%.
Consider `CS(=O)(=O)c1ccc(CNCc2ccc(-c3cccc(-c4nc5ccccc5[nH]4)c3)cc2)cc1`, for which the inhibition in assay [1] turned out to be 17.3%; in assay [2], 15.6%; in assay [3], 14%.
Consider `Cc1ccc(CNC(=O)c2cc3c(=O)n4cccc(C)c4nc3n(CCN3CCOCC3)c2=N)cc1`, for which the inhibition in assay [1] is -0.35%; in assay [2] it was 1%; in assay [3], 1.48%.
Regarding `NC(=O)c1c(Cl)nc2ccccc2c1Cl`, the inhibition is 4.35% in assay [1], 4.69% in assay [2] and 4.04% in assay [3].
Take `Cc1ccc(-n2c(=O)c3c(n4c(SC(C)C)nnc24)-c2ccccc2CC32CCCCC2)cc1`: the inhibition in assay [1] is 7.08%; in assay [2] it was 6.98%; in assay [3] it was 5.47%.
On the same counts, the results for `Cc1sc2nc(CN3CCCC3)nc(-n3c(NCCO)nc4ccccc43)c2c1C` are 4.18%, 5.54% and 5.9%.
For `CN1CCN(CC(=O)Nc2cccc(-c3ccc(-c4nc5cc(F)ccc5[nH]4)s3)c2)CC1`, in that order: 7.26%, 7.42% and 5.89%.
Consider `COc1ccc2nccc(N3CCC(SCCNS(=O)(=O)c4ccc5c(c4)OCCO5)C3)c2n1` (centres undefined), for which the figures for the inhibition in assay [1], in assay [2] and in assay [3] were 5.04%, 3.57% and -0.04%, respectively.
Turning to `COc1ccc(-c2cccc(NC(=O)c3cccc(C#N)c3)c2)cc1CN1CCC(O)CC1`, the inhibition in assay [1] came out at 3.79%; in assay [2], 3.97%; in assay [3] it was 4.2%.
On the same counts, the results for `Cc1ccc(OCCCCON2C(=N)N=C(N)NC2(C)C)cc1C` are 1.02%, 1% and 0.54%.
For the compound `CN(C)c1ccc(CN2CCC(CNC(=O)c3cc(-c4cccc(C(F)(F)F)c4)cs3)C2)cc1` (centres undefined), the inhibition in assay [1] was 2.15%; in assay [2], 1.34%; in assay [3], 1.72%.
On the same counts, the results for `CN(C)c1cccc2c1nc(-c1ccco1)n2CC1CCCN1` (centres undefined) are -1.97%, -3.51% and -0.52%.
`COc1cc2nc(N3CCC(CNC(=O)c4ccc(-c5ccc(C(=O)N(C)C)cc5OCCO)cc4)CC3)nc(N)c2cc1OC`: the inhibition in assay [1] was -1.09%; in assay [2], 2.24%; in assay [3], 1.27%.
For `N=C(N)NCCCN(Cc1ccccc1)c1ccc(Cl)cc1`, in that order: 7.39%, 4.12% and 4.83%.
`CC(C)(C)OC(=O)N[C@@H](Cc1ccccc1)C(=O)Nc1cccc(-c2cccc(NC(=O)[C@H](Cc3ccccc3)NC(=O)OC(C)(C)C)c2)c1`: the inhibition in assay [1] stood at 0.62%; in assay [2], 0.21%; in assay [3] it was 0.33%.
For `O=C(/C=C/c1ccc(Cl)c(Cl)c1)N1CCC(NCc2ccc3[nH]ccc3c2)CC1`, in that order: 4.05%, 4.06% and 0.76%.
For `Cc1[nH]c(C)c(-c2ccc(-c3ccccc3)nc2)c(=O)c1Br`, in that order: -0.2%, 0.36% and 0.2%.
As for `CN(C)c1ccc2nc(N)nc(N)c2c1Cl`, the inhibition in assay [1] worked out at 3.29%; in assay [2], 3.16%; in assay [3], 3.5%.
Consider `O=C(NCc1ccccn1)C(c1cc2ccccc2o1)N1CCN(C(c2ccccc2)c2ccccc2)CC1` (centres undefined), for which the inhibition in assay [1] was 0.6%; in assay [2], 2.14%; in assay [3] it was 2.55%.
On the same counts, the results for `COc1ccc2nccc([C@@H](O)CN3CCC(NC(=O)c4cc5cccnc5[nH]4)CC3)c2c1` are 5.47%, 3.5% and -0.32%.
On the same counts, the results for `CC(C)c1cc2c(cc1O)C(Cc1ccccc1Cl)N(C)CC2` (centres undefined) are 2.73%, -0.25% and 0.89%.
As for `CC(=O)Nc1nc(C(=O)Nc2cccc(-c3ccc(-c4nc5cc(F)ccc5[nH]4)cc3)c2)cs1`, the results for the inhibition in assay [1], in assay [2] and in assay [3] were 2.38%, 1.38% and 4.22%, respectively.
For the compound `COc1ccc(NS(=O)(=O)c2cc(NC(=O)Cn3ccccc3=O)ccc2N2CCCCC2)cc1`, the values for the inhibition in assay [1], in assay [2] and in assay [3] were 2.57%, 3.46% and -7.28%, respectively.
With `COc1ccc(CN(C)Cc2cc(C(C)C)c(C)cc2O)cc1F`, the inhibition in assay [1] is 2.07%; in assay [2], 1.85%; in assay [3] it was -2.13%.
On the same counts, the results for `COc1cc2c(cc1OC)CN(CCCCNC(=O)c1ccc(NC(=O)c3cc(Cl)cc(Cl)c3)cc1)CC2` are 2.09%, 3.93% and 6.32%.
For `Cc1nc(-c2cccc(Nc3nccc(NCC(O)c4cccc(C(F)(F)F)c4)n3)c2)cs1` (centres undefined), in that order: 1.56%, 0.83% and -0.26%.
As for `O=C(Cc1c[nH]cn1)Nc1ccc(-c2ccc(-c3nc4cc(F)ccc4[nH]3)cc2)cc1`, the inhibition is 1.05% in assay [1], 0.28% in assay [2] and -0.48% in assay [3].
For the compound `CCOc1cc(CC)ccc1C1CCN(CCCCNC(=O)c2ccc(NC(=O)c3ccc(Cl)cc3)cc2)CC1`, the inhibition turned out to be 4.23% in assay [1], 2.23% in assay [2] and 4.97% in assay [3].
On the same counts, the results for `CC(=O)Nc1ccc(OCCCCN(Cc2ccccc2OC(F)(F)F)c2ccc(C(F)(F)F)c(C#N)c2)c(Cl)c1` are 1.46%, 4.12% and 7.95%.
On to `O=C(c1cccc(-c2noc(C(F)(F)F)n2)c1)N1CCN(C(=O)c2ccc3cc[nH]c3c2)CC1`, for which the inhibition is -0.84% in assay [1], -0.23% in assay [2] and -1.68% in assay [3].
Consider `C=CCc1cc(Cc2cnc(N)nc2N)cc(CCC)c1OC`, for which the inhibition in assay [1] was found to be 15.3%; in assay [2], 12.5%; in assay [3], 8.6%.
In the case of `CN(CC(=O)Nc1cc(C(F)(F)F)ccc1-n1cncn1)Cc1ccc2ccccc2c1`, the inhibition in assay [1] was 2.14%; in assay [2] it was 1.25%; in assay [3] it was 1.8%.
On the same counts, the results for `Cc1nc(-c2nc(N3CCC(C(N)=O)CC3)ncc2-c2ccsc2)sc1C` are 8.94%, 7.69% and 6.73%.
Regarding `COc1ccc(-c2cccc(NC(=O)c3cccs3)c2)cc1CN1CCCN(C)CC1`, the results for the inhibition in assay [1], in assay [2] and in assay [3] were 0.38%, 0.37% and -1.25%, respectively.
For `C[C@@H](NC(=O)c1nn(-c2ccc(Cl)cc2)c(=O)c2ccccc12)C(C)(C)C`, in that order: 1.61%, 1.12% and 0.85%.
On to `FC(F)(F)c1ccc2[nH]c(-c3ccc(-c4cccc(CNCC5CCCO5)c4)cc3)nc2c1` (centres undefined), for which the figures for the inhibition in assay [1], in assay [2] and in assay [3] were 3.87%, 2.83% and 2.68%, respectively.
For `O=C(Nc1cccc(Cl)c1)N[C@H]1CCN(Cc2ccc(OCCCN3CCCCC3)cc2)C1`, in that order: 9.4%, 9.12% and 8.16%.
For `CC(C)(C)c1ccc(CN2CCCCC(NC(=O)c3cc(-c4cccc(F)c4)cs3)C2)cc1` (centres undefined), in that order: -2.41%, -3.63% and -0.11%.
For `CN1CCN(c2ccnc3ccc(NC(=O)Cc4ccc(OCc5ccccc5)cc4)cc23)CC1`, in that order: 7.43%, 7.76% and 8.79%.

Values taken from ChEMBL document CHEMBL3433997, “St. Jude Leishmania screening dataset” (2016).
